From PubChem BioAssay come the findings set out here.

The source made the active and inactive calls. No rule for the calls is given here.

The nature of this experiment: inhibitors of hydroxyurea-induced Chk1 phosphorylation, primary screen, imaging, HeLa, phospho-Chk1 nuclear intensity (AID 1187). Also: test concentration not given here. The following applies: hydroxyurea-induced phospho-Chk1 immunofluorescence imaging, higher = more signal.
As to `N#Cc1ccc(NN2C(C(O)c3ccccc3)C=CC3C(=O)N(c4ccccc4)C(=O)C32)cc1` (stereo unspecified), the z-score was 0.691 (inactive). As to `O=C(NCc1ccccc1)[C@]1(Cc2ccccc2)N=C(c2ccc(OCCCO)cc2)O[C@@H]1c1ccccc1`, the z-score is -1.17 (inactive). In the case of `CC(C)CCC[C@@H](C)[C@H]1CC[C@@]2(C)C3=C(CC[C@]12C)[C@@]1(C)CC[C@H](OC(=O)C(C)(C)C)C(C)(C)C1CC3` (stereo partly specified) it was -1.89 (inactive).

As for `NC(=O)NCC#Cc1ccc2c(c1)[C@]1(C(=O)N2)[C@H](c2ccc(OCCO)cc2)N2[C@H](c3ccccc3)[C@H](c3ccccc3)OC(=O)[C@H]2[C@@H]1C(=O)N1CCCCCCC1`, the z-score was -0.265 (inactive).

For the molecule `[N-]=[N+]=Nc1ccccc1[C@H]1OC(c2ccc(OCCCO)cc2)=N[C@@]1(Cc1ccccc1)C(=O)NCc1ccccc1`, the z-score was -0.5 (inactive).

For the molecule `COCCOC(=O)N1C(=O)[C@@]2(c3cc(C#CCC(C(=O)OC)C(=O)OC)ccc31)[C@H](C(=O)N1CCCCCCC1)[C@H]1C(=O)O[C@H](c3ccccc3)[C@H](c3ccccc3)N1[C@@H]2c1ccc(O)cc1`, the z-score is -0.367 (inactive). In the case of `C=CC[C@]1(C(=O)NCC(O)CO)N=C(c2ccc(OCCCO)cc2)O[C@H]1c1ccccc1N=[N+]=[N-]` (stereo partly specified) it was -0.236 (inactive). For `O=C(Nc1cc(Br)ccc1C(=O)NCc1cccc(O)c1)c1ccccc1` the value was -0.27 (inactive); for `CC1CC/C=C\[C@H]2OC34C=CCN(c5ccc(Cl)cc5)C(=O)[C@H]3N(C(CO)C(C)C)C(=O)[C@]4(C)C2C(=O)O1` (stereo partly specified), -0.512 (inactive). Take `CC1=C2[C@@H](CCc3ccccc3)OB(O)C[C@@H]2[C@@H]2C(=O)C=CC(=O)[C@@H]2C1`: the z-score is 1.1 (inactive).

For the molecule `[N-]=[N+]=NCc1ccccc1C[C@]1(C(=O)NCCN2CCOCC2)COC(c2ccc(OCCCO)cc2)=N1`, the z-score is -0.625 (inactive). For `COc1ccc(CCNC(=O)[C@@H]2c3ccccc3C(=O)N(Cc3ccccc3)[C@H]2c2ccc(CO)cc2)cc1` the value was -1.38 (inactive); for `C=CC[C@@]1(C(=O)NCC(O)CO)N=C(c2ccc(OCCCO)cc2)O[C@@H]1c1ccccc1` (stereo partly specified), -0.244 (inactive). For `CO[C@H]1O[C@H](CO)[C@@H](OC(=O)Nc2cccc(F)c2)[C@H](OC(=O)Nc2ccc3c(c2)OCO3)[C@H]1OC(=O)Nc1ccc2c(c1)OCO2`, the z-score was 0.0427 (inactive).

For the molecule `COc1ccc(C#Cc2ccc3c(c2)[C@]2(C(=O)N3)[C@H](c3ccc(OCCO)cc3)N3[C@H](c4ccccc4)[C@H](c4ccccc4)OC(=O)[C@H]3[C@@H]2C(=O)N2CCN(c3ncccn3)CC2)cc1`, the z-score is -0.0676 (inactive). For `COCC(=C=CC[C@@H](O)c1ccccc1OCCO)C[C@@H](O)c1ccccn1` the value was 0.289 (inactive); for `CCCN1C(=O)[C@@]2(Cc3ccccc3)N=C(c3ccc(OCCCO)cc3)O[C@H]2c2ccccc21`, 0.555 (inactive).

On to `NC(=O)NCC#Cc1ccc2c(c1)[C@]1(C(=O)N2)[C@H](c2ccc(OCCO)cc2)N2[C@H](c3ccccc3)[C@H](c3ccccc3)OC(=O)[C@H]2[C@@H]1C(=O)N1CCN(c2ncccn2)CC1`, for which the z-score was 1.09 (inactive). Take `C=CCC(OC(C)=O)[C@@H]1[C@@H](N(Cc2cccc3ccccc23)C(=O)c2ccc(C)cc2)c2cc(OCCCO)ccc2N1C(=O)c1ccc2ccccc2c1` (stereo partly specified): the z-score is -0.761 (inactive). On to `COc1ccc([Si](C)(C)[C@@H]2[C@@H](CC(=O)N(CCO)Cc3ccccc3)O[C@]3(C(=O)N(Cc4ccc(N5CCOC5=O)cc4)c4ccccc43)[C@H]2C)cc1`, for which the z-score is 0.0764 (inactive). Consider `COc1ccccc1CN1C(=O)c2ccccc2[C@](Cc2ccccc2I)(C(=O)NCCN2CCOCC2)[C@@H]1c1ccc(CO)cc1`, for which the z-score was 0.0168 (inactive).

For the molecule `CN(C)CCCN1C(=O)[C@@]2(Cc3ccccc31)c1ccccc1C(=O)N(Cc1ccccc1)[C@H]2c1ccc(CO)cc1`, the z-score is -0.682 (inactive). For `Cc1ccc(S[C@]2(C(=O)O)CC(=O)N(Cc3ccccc3C(F)(F)F)[C@@H]2c2ccc(CO)cc2)cc1` the value was -0.53 (inactive); for `CCOC(=O)C1=CC[C@@H](c2ccccc2)N(S(=O)(=O)c2ccc(C)cc2)[C@H]1C=C(C)C`, 0.0493 (inactive).

As for `COCCOC(=O)N1C(=O)[C@@]2(c3cc(C#CCNC(N)=O)ccc31)[C@H](C(=O)N1CCCCCCC1)[C@H]1C(=O)O[C@H](c3ccccc3)[C@H](c3ccccc3)N1[C@@H]2c1ccc(OCCO)cc1`, the z-score was -0.64 (inactive).

Consider `CC(C)CNC(=O)[C@@]1(C)c2ccccc2C(=O)N(Cc2ccccc2)[C@H]1c1ccc(CO)cc1`, for which the z-score was -0.267 (inactive). As for `C=CCC(OC(C)=O)[C@@H]1[C@@H](N(Cc2ccc(-c3ccccc3)cc2)C(=O)c2cccc3ccccc23)c2cc(OCCCO)ccc2N1C(=O)c1ccc2ccccc2n1` (stereo partly specified), the z-score is -0.368 (inactive). `COc1ccc([Si](C)(C)[C@@H]2[C@@H](CCO)O[C@]3(C(=O)N(Cc4ccccc4)c4ccc(N5C(=O)COc6ccccc65)cc43)[C@H]2C)cc1`: the z-score is -1.47 (inactive).

For the molecule `C=C(COC)/C(=C/C[C@@H](OC(=O)c1ccncc1)c1cccc(OCCO)c1)c1cc(C(=O)OC)ccc1OC`, the z-score was 0.527 (inactive). In the case of `O=C1NC(=O)C2C1C=CC(C(O)c1ccc3c(c1)OCO3)N2Nc1ccc(Cl)cc1Cl` (stereo unspecified) it was 0.417 (inactive); in that of `[N-]=[N+]=NCc1ccccc1C[C@@]1(C(=O)NCCN2CCOCC2)N=C(c2ccc(OCCCO)cc2)O[C@@H]1c1ccccc1CN=[N+]=[N-]`, 0.693 (inactive); in that of `C[N+](C)(C)CCCCCCNC(=O)[C@@H]1C[C@@H]2C(=O)NCC(=O)N2[C@@H]1c1ccc(O)cc1`, 0.992 (inactive). In the case of `COC(=O)[C@@]1(Cc2ccccc2N=[N+]=[N-])N=C(c2ccc(OCCCO)cc2)O[C@H]1c1ccccc1` it was -0.447 (inactive); in that of `COCCOC(=O)N1C(=O)[C@@]2(c3cc(C#Cc4ccc(OC)cc4)ccc31)[C@H](C(=O)N1CCc3cc(OC)c(OC)cc3C1)[C@H]1C(=O)O[C@H](c3ccccc3)[C@H](c3ccccc3)N1[C@@H]2c1ccc(OCCO)cc1`, 0.277 (inactive).

Consider `O=C1O[C@H](c2ccccc2)[C@H](c2ccccc2)N2[C@H]1[C@@H](C(=O)N1CCCCCCC1)[C@]1(C(=O)Nc3ccc(C#CCCO)cc31)[C@H]2c1ccc(OCCO)cc1`, for which the z-score was -0.203 (inactive). In the case of `CCCC[C@H]1OB(O)C[C@H]2C1=C(COc1ccccc1)Cn1c(=O)n(-c3ccccc3)c(=O)n12` it was -0.247 (inactive).
